A selection: hits, their analogues and other compounds. The true share with any hit is near 7.1%.
LASV entry inh = qHTS for Inhibitors of binding or entry into cells for Lassa Virus; actives 4.1% (n = 18,000); AID 720533, 2013; Lassa virus pseudotyped entry inhibition, cell-based qHTS; Potency, µM (series often up to 49.2 µM), for inactives: at the highest dose activity change, negative = inhibition, usual class: inhibitors
Marburg entry = qHTS for Inhibitors of binding or entry into cells for Marburg Virus; actives 6.5% (n = 18,000); Potency, µM (highest dose often 49.2 µM), inactives show at the highest dose activity change, negative = inhibition, most hits filed as inhibitors; AID 720532, 2013; Marburg virus pseudotype entry/binding inhibition, cell-based
* marks the source's active call; other numbers are inactive results; ? = inconclusive; nt = no result shown; ! = a repeat was not active; [ ] = another dose, or the depositor's remark. Calls follow the shape of the full dose curve; tested in HEK293 cells. % is scaled to controls: 0 for no effect and ±100 for the full control effect; potency is read from the fitted curve at half-maximal effect.

SMILES	LASV entry inh	Marburg entry
Oc1ccc2c3c1O[C@H]1[C@@H](O)CC[C@]4(O)[C@H](C2)N(CC2CCC2)CC[C@@]314	-3%[17.8 µM]	-13%[17.8 µM]
Cc1ccc(S(=O)(=O)N[C@@H]2COC(=O)[C@@H](C)COC(=O)CC=C[C@H]2C)cc1	-4%[8.59 µM]	7%[8.59 µM]
COc1cc(/C=C/C(=O)CC(=O)/C=C/c2ccc(O)c(OC)c2)ccc1O	32µM*!	?
COc1ccc(NC(=O)C[C@H]2C(=O)N(c3ccc(Br)cc3)C[C@@H]2CSC)cc1	-29%	?
COc1ccc(CN2CCc3nnc(CCc4ccccc4)n3CC2)c(OC)c1C	-7%	12%
NC(N)=NCCNS(=O)(=O)c1cccc2cnccc12	15%	5%
CC(=O)[C@@]1(O)CC[C@H]2[C@@H]3CCC4=CC(=O)CC[C@]4(C)[C@H]3CC[C@@]21C	-30%	-6%
CCNC(=O)/C=C/c1cccc(Br)c1	-2%	22%
Oc1ccc(Nc2nc(-c3ccc(Cl)cc3)cs2)cc1	13µM*	?
CC(C)=CCN1C(=O)[C@]2(O[C@H](C)CC3=CCCC32)c2c(Br)cccc21 (some centres undefined)	0%[8.59 µM]	3%[8.59 µM]
C=CCN=C1NC(c2cccc(F)c2)C(C(=O)OC)=C(C)N1Cc1ccccc1 (centres undefined)	-15%[8.59 µM]	?
O[C@@H]1[C@@H]2c3cc4c(cc3CN3CCC(=C[C@@H]1O)[C@H]23)OCO4	?	2.5µM*
COCCOC(=O)C1=C(C)NC(C)=C(C(=O)OC(C)C)[C@@H]1c1cccc([N+](=O)[O-])c1	-23%	-26%
O=C(c1ccc(N2CCC(NCCCn3ncc4ccccc43)CC2)cc1)N1CCOCC1	1%	?
C=CC[C@@H]1C=CC(ON=CC[C@@H]2C=C[C@@H](OC(C)=O)[C@@H](COC(C)=O)O2)[C@H](CO)O1 (some centres undefined)	19%[8.59 µM]	4%[8.59 µM]
CC[C@@H](C(=O)[C@@H](C)[C@@H](O)[C@H](C)[C@@H]1O[C@@H]([C@@H](CC)C(=O)O)CC[C@@H]1C)[C@H]1O[C@]2(C=C[C@@H](O)[C@]3(CC[C@@](C)([C@H]4CC[C@](O)(CC)[C@H](C)O4)O3)O2)[C@H](C)C[C@@H]1C	3.2µM*	-79%
C1CCC(C(C[C@@H]2CCCCN2)C2CCCCC2)CC1	-26%[17.8 µM]	7.9µM*
C=CCOC(=O)NC(c1ccc(F)c(F)c1)S(=O)(=O)c1ccc(Cl)cc1 (centres undefined)	-4%	7%
CN(C)c1ccc(C(=C2C=CC(=[N+](C)C)C=C2)c2ccccc2)cc1	2.2µM*	1.4µM*!
O=c1n(CCCN2CCN(c3cccc(Cl)c3)CC2)nc2ccccn12	0%	10%
COC1=CC23CCCN2CCc2cc4c(cc2C3C1O)OCO4 (centres undefined)	-5%	3%
O=C(O)CNC(=O)C(CS)Cc1ccccc1 (centres undefined)	-3%	0%
COc1ccc([C@H]2C[C@@H](n3cc(-c4ccc(F)cc4)nn3)[C@H](O)CN2Cc2cccs2)cc1	-27%	?
CCOC(=O)C1=C[C@@]2(CC)CCCN3CCc4c(n1c1ccccc41)C32 (some centres undefined)	-7%	10µM*
CCC(=O)N[C@@H]1c2ccccc2C2(CCN(Cc3[nH]c4c(Cl)cccc4c3C)CC2)[C@H]1OC	25µM*	11µM*
SMILES	LASV entry inh	Marburg entry
CC(CCN1CCCCc2nc(C)c(C)cc21)=NO[C@H](C)c1cn([C@@H]2COC[C@@H]2O)nn1	14%[8.59 µM]	4%[8.59 µM]
COc1cccc([C@@H]2Oc3ccc(OC)cc3C(=O)[C@H]2OC(=O)N[C@H]2CCCc3ccccc32)c1	2%	-1%
CCCCC(=O)O[C@@]1(C(=O)CO)C(C)CC2C3CCC4=CC(=O)C=C[C@@]4(C)[C@]3(F)C(O)C[C@]21C (some centres undefined)	-2%	-13%
c1ccc2c(c1)CCCC2C1=NCCN1 (centres undefined)	2%	1%
CC1(OC(=O)c2cccs2)C(=O)C=C2C=C(c3ccsc3)OC=C2C1=O (centres undefined)	-7%	-18%
O=c1ccc2ccc(OS(=O)(=O)O)cc2o1	?	10%
CN(C)CCN(Cc1ccc(Cl)cc1)c1ccccn1	-22%[17.8 µM]	?
CN1CCN(Cc2ccc(-c3cc4ncnc(Nc5ccc(OCc6cccc(F)c6)c(Cl)c5)c4s3)o2)CC1	?	10µM*
Cc1cc(=O)c(C(=O)NCCc2ccccn2)c2n1-c1ccccc1SC(c1cccs1)C2 (centres undefined)	1%	-24%
CC(=O)OC1CCC2(C)C3=C(CCC2C1(C)C)[C@@]1(C)CCC(C(C)CCC=C(C)C)[C@@]1(C)CC3 (some centres undefined)	-8%	-14%
Cc1cccc2cc(CN(C(=O)c3ccc(-c4ccc(F)cc4)cc3)C3CC3)c(N3CCC(O)CC3)nc12	?	-21%
COc1cc(CN2CCOc3ccc(CN4CCC(O)(c5cccnc5)CC4)cc3C2)cc(OC)c1	-18%	11µM*
O=C(O)c1cc(NCc2cc(O)ccc2O)ccc1O	-4%	-12%
COC(=O)N1C(C2CC2)=Cc2ccccc2C1CC(C)=O (centres undefined)	1%	26%
c1ccc(-c2nc(-c3cccc4ccccc34)c(Nc3ccc4ccccc4c3)o2)cc1	1%	4%
Cc1c(C)n(CCN(C)C)c2ccc(C(=O)OCCN(C)C)cc12	32µM*	4µM*
CC(C)C[C@@H](C=O)NC(=O)[C@H](CC(C)C)NC(=O)[C@H](CC(C)C)NC(=O)OCc1ccccc1	3.5µM*	?
CC(C)OC(=O)[C@H]1O[C@H](CCCCOCc2ccccc2)[C@@H](C)[C@H]2O[C@H]21	2%	1%
Cc1ncc(CO)c(CO)c1O	-7%	28µM*!
Cn1cnc2c(F)c(Nc3ccc(Br)cc3Cl)c(C(=O)NOCCO)cc21	9%	8%
O=c1c(O)c(-c2ccc(O)c(O)c2)oc2c(O)c(O)cc(O)c12	8%	?
Cc1cc(Cl)cc2c(N=Nc3ccc(S(N)(=O)=O)cc3)c(O)[nH]c12	-24%	-24%
CC(=O)NC[C@H]1CN(c2ccc(N3CCOCC3)c(F)c2)C(=O)O1	-9%	11%
COc1ccc(C(=O)c2ccccc2)c(O)c1O	-19%	?
Nc1ccccc1C(=O)C[C@@H](N)C(=O)O	5%	2%
Nc1ccc(O)cc1	45µM*	50µM*
NC(=O)c1ccc([N+](=O)[O-])cc1Cl	2%	9%
CN(C)CCCOc1nn(Cc2ccccc2)c2ccccc12	-22%[17.8 µM]	?
CCCCOC(OCCCC)C(O)CSc1ccc2ccccc2c1 (centres undefined)	14%[8.59 µM]	-28%[8.59 µM]
Cc1ccc2c(Cl)cc(Cl)c(O)c2n1	?	6.3µM*!
